We go through 8 molecules from PubChem BioAssay (NCI).

Test in all cases: NCI-60 one-dose screen, 48 h (100 = growth as untreated, 0 = no growth, -100 = all killed)
Common to all, as to settings: 10 µM unless noted

Experiment [1] relates to DU-145 prostate.
For experiment [2], the system named is K-562 leukemia.
The test system of experiment [3] is MALME-3M melanoma.
The subject of experiment [4] is MDA-MB-231 breast.
Experiment [5] concerns RXF 393 renal.
Experiment [6] concerns SF-268 CNS.
The test system of experiment [7] is SF-295 CNS.
The test system of experiment [8] is SF-539 CNS.
The test system of experiment [9] is UACC-257 melanoma.
For experiment [10], the system named is M14 melanoma.
The subject of experiment [11] is HCT-15 colon.
For experiment [12], the system named is HT29 colon.
For experiment [13], the system named is SNB-75 CNS.
The subject of experiment [14] is SNB-19 CNS.
For experiment [15], the system named is U251 CNS.
Experiment [16] deals with PC-3 prostate.
Experiment [17] concerns SK-MEL-5 melanoma.
Experiment [18] deals with UACC-62 melanoma.
Experiment [19] has as its system LOX IMVI melanoma.
Experiment [20] concerns SK-MEL-28 melanoma.

About 83,000 compounds went through this panel and 20% of them were active in at least one assay; those are over-represented in the sample as a whole.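 Treatment: one concentration, 48 hours, 96-well format. Scoring: percent growth, with anything below 10 considered active.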 Values without a mark were called inactive. The source made the active and inactive calls.

On to `Cc1ccc(C(=O)c2ccc(CC(=O)N=Nc3c(O)[nH]c4ccc(Br)cc34)n2C)cc1`, for which the growth is 97.8% in [1]; 83.5% in experiment [2]; 111% in experiment [3]; 88.4% in [4]; 87% in experiment [5]; 87.7% in experiment [6]. The growth is 99.1% in experiment [7]; 92.4% in [8]; 105% in [9]; 91.3% in experiment [10]; 96.7% in experiment [11]; 105% in experiment [12]. Besides, the growth in experiment [13] was 84%; in [14], 89%; in [15] it was 92.6%; in [16], 89.3%; in [17], 95.9%; in experiment [18] it was 94.6%. In addition, the results for the growth in experiment [19] and in [20] were 88.9% and 102%, respectively.

Turning to `CC/C=C\CCC/C=C1/C(=O)C=C[C@@H]1C/C=C\CCCC(=O)OC`, the growth is 60.4% in [1]; 0.856% (active) in experiment [2]; 34.1% in experiment [3]; 15.3% in [4]; 96.4% in experiment [5]; 31% in [6]. Besides, the growth in experiment [7] is 74.2%; in [8], 95.4%; in experiment [9] it was 69.7%; in [10], 1.66% (active); in experiment [11] it was 4.07% (active); in experiment [12], -1.77% (active). The growth in [13] is 82.7%; in experiment [14], 50.2%; in experiment [15] it was 19.7%; in experiment [16] it was 32.8%; in experiment [17], -32% (active); in experiment [18], -14.2% (active). Moreover, the figures for the growth in experiment [19] and in experiment [20] were -70.8% (active) and 61.3%, respectively.

`COc1cnc2c(c1)C(=O)c1c-2n(CCCCl)c(=O)c2ccncc12`: the growth is 76% in experiment [1]; 38.7% in [2]; 103% in [3]; 81.4% in experiment [4]; 81% in experiment [5]; 57.6% in experiment [6]. Besides, the growth was 36.6% in experiment [7]; 56.1% in experiment [8]; 70% in experiment [9]; 67.5% in [10]; 75.5% in experiment [11]; 49.5% in [12]. In addition, the growth in experiment [13] is 55.6%; in experiment [14], 55.4%; in experiment [15] it was 33.6%; in experiment [16], 54%; in experiment [17], 34.3%; in experiment [18], 23.7%. For the same molecule, the growth is 33.8% in experiment [19] and 99.3% in [20].

As to `CNC(=O)c1cc(Oc2ccc3c(c2)sc2nc(-c4ccc(OC)cc4)cn23)ccn1`, the growth in experiment [1] was 8.28% (active); in [2] it was 33.8%; in experiment [3] it was 68.3%; in experiment [4] it was 62.2%; in experiment [5], 45.7%; in experiment [6], 80.1%. Besides, the growth in experiment [7] is 14.1%; in experiment [8], 83.6%; in experiment [9], 46.5%; in experiment [10] it was 57.9%; in experiment [11], 52.7%; in experiment [12], 65.6%. The growth was 76.8% in [13]; 79.8% in experiment [14]; 81.8% in experiment [15]; 58.3% in experiment [16]; 20.3% in experiment [17]; 40.2% in experiment [18]. In addition, the growth is 82.1% in experiment [19] and 67.9% in experiment [20].

As to `Cc1ccccc1Nc1cc(O)c2c(=O)cc(-c3ccccc3)oc2c1`, the growth is 26.8% in experiment [1]; 10.2% in experiment [2]; 47.9% in experiment [3]; 50.7% in experiment [4]; 28% in [5]; 61.5% in experiment [6]. For the same molecule, the growth is 27.1% in [7]; 23.1% in [8]; 80.6% in experiment [9]; 24.6% in experiment [10]; 17.6% in experiment [11]; 69.9% in experiment [12]. Further, the growth in experiment [13] is -5.66% (active); in experiment [14] it was 32.6%; in experiment [15] it was 36.2%; in experiment [16], 40.6%; in experiment [17], 23.5%; in [18] it was 43.4%. The growth in [19] was 30.9%; in [20], 51.1%.

Turning to `COc1ccc(C#Cc2ccc(=O)oc2-c2cc(OC)c(OC)c(OC)c2)cc1O`, the growth is 58.5% in experiment [1]; 16.8% in [2]; 38.8% in [3]; 59.9% in experiment [4]; 57.8% in experiment [5]; 69.7% in [6]. The growth was 23.5% in experiment [7]; 47.6% in experiment [8]; 53% in experiment [9]; 33.9% in experiment [10]; 30.7% in [11]; 33.9% in experiment [12]. In addition, the growth was 40.1% in experiment [13]; 54.6% in experiment [14]; 39.7% in experiment [15]; 40.6% in experiment [16]; 24.5% in experiment [17]; 44% in [18]. The growth in experiment [19] was 41.4%; in experiment [20], 59%.

Turning to `COC(=O)c1ccc(NC(=O)Nc2ccc(C(=O)OC)cc2)cc1`, the growth in [1] is 121%; in experiment [2] it was 90.6%; in experiment [3] it was 123%; in experiment [4] it was 94.1%; in experiment [5], 112%; in experiment [6], 115%. Besides, the growth was 121% in [7]; 112% in experiment [8]; 104% in experiment [9]; 103% in experiment [10]; 93% in experiment [11]; 82.4% in experiment [12]. For the same molecule, the growth in experiment [13] was 113%; in experiment [14], 97.2%; in experiment [15], 113%; in [16] it was 82%; in experiment [17] it was 102%; in experiment [18] it was 82.3%. The growth is 98.1% in [19] and 102% in experiment [20].

Take `Cc1ccc(CNc2ccc3nc(CCC(C)C)[nH]c3c2)cc1`: the growth in [1] was 101%; in [2], 79.2%; in experiment [3], 90.9%; in experiment [4], 86%; in [5], 96%; in [6], 91.2%. For the same molecule, the growth was 95.1% in experiment [7]; 94.4% in experiment [8]; 89.7% in [9]; 96.2% in experiment [10]; 79.5% in experiment [11]; 92.4% in experiment [12]. The growth in [13] was 86.4%; in experiment [14], 89%; in experiment [15], 91.8%; in experiment [16] it was 77.9%; in experiment [17], 97.8%; in [18], 90.7%. Moreover, the growth in experiment [19] is 94.5%; in experiment [20], 98%.
